This passage reports max response results from PubChem BioAssay (NCATS).

Structures are written as SMILES. “And” between values parts separate entries of the source, which are not always exact repeats. Equal entries are not always repeated. Results filed as inconclusive are left out. The source made the active and inactive calls. Calls follow the shape of the dose curve; as a rule, active = well fitted inhibition curve with a large enough effect; inconclusive = small, poorly fitted or top-dose-only effect; inactive = flat fitted curve, though single readings scatter. Where a SMILES comes first, the peptide text is derived from it. [ ]: non-standard residue; d: D form. pGlu = O=C1CC[C@@H](C(=O)O)N1
% is scaled to controls: 0 for no effect and ±100 for the full control effect.

The test concerns KB-3-1. The test can be described thus: Cytotoxic Profiling of Annotated Libraries Using Quantitative High-Throughput Screening (AID 1296008). Also: nearly all actives have a fitted effect of over 60% in size. The note with it: Five cell lines viability, CellTiter-Glo ATP luminescence, 48-72 h; max response: hits give low values. In outline:
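Cytotoxicity was measured as CellTiter-Glo ATP luminescence, read after 10 min at room temperature. Compound treatment of the cells lasted 48 or 72 hr at 37 degrees Celsius in a qHTS format.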
Consider `CC(C)(C)NCC(O)CSc1nc(-c2ccc(C(N)=O)s2)cs1` (configuration not stated), for which the max response is 15.3% (inactive).
With `C[N+]1(C)[C@@H]2CC(OC(=O)C(O)(c3cccs3)c3cccs3)C[C@H]1[C@@H]1O[C@@H]12` (some centres not stated) the figure was -8.8% (inactive).
Under `CC(C)C[C@H](NC(=O)[C@@H](COC(C)(C)C)NC(=O)[C@H](Cc1ccc(O)cc1)NC(=O)[C@H](CO)NC(=O)[C@H](Cc1c[nH]c2ccccc12)NC(=O)[C@H](Cc1cnc[nH]1)NC(=O)[C@@H]1CCC(=O)N1)C(=O)N[C@@H](CCCN=C(N)N)C(=O)N1CCC[C@H]1C(=O)NNC(N)=O` stands -3.63% (inactive) and -15.5% (inactive); under `CC(=C\c1ccccc1)/C=C1/SC(=S)N(CC(=O)O)C1=O`, 3.64% (inactive).
Regarding `CN[C@@H]1[C@@H](O)[C@@H](O[C@@H]2[C@@H](O)[C@H](OC3OC(CN)=CCC3N)[C@@H](N)C[C@H]2N)OC[C@]1(C)O` (some centres not stated), the max response is -18.5% (inactive).
Under `CC[C@H](C)[C@H](NC(=O)[C@H](Cc1ccccc1)NC(=O)[C@H](C)NC(=O)[C@H](CC(=O)O)NC(=O)[C@H](CCCCN)NC(=O)[C@H](CO)NC(=O)[C@@H]1CCCN1C(=O)[C@@H]1CCC(=O)N1)C(=O)NCC(=O)N[C@@H](CC(C)C)C(=O)N[C@@H](CCSC)C(N)=O` ([pGlu]PSKDAFIGLM-NH2) stands 17.8% (inactive).
With `CCCC1C(=O)N2C(N(C)C)=Nc3ccc(C)cc3N2C1=O` (configuration not stated) the figure was -2.47% (inactive); with `Nc1nc2c(c(=O)[nH]1)N(C=O)C(CNc1ccc(C(=O)N[C@@H](CCC(=O)O)C(=O)O)cc1)CN2` (some centres not stated), 0.559% (inactive).
With `C[C@@H]1NC(=O)[C@@H](N)CNC(=O)[C@H](C2CCNC(N)=N2)NC(=O)/C(=C/NC(N)=O)NC(=O)[C@H](CNC(=O)C[C@@H](N)CCCN)NC1=O` (some centres not stated) the figure was -2.35% (inactive) and -9.97% (inactive); with `CCN(CC)C(=O)[C@]1(c2ccccc2)C[C@@H]1CN`, 6.62% (inactive).
On to `CC(O)[C@H]1CC[C@H]2[C@@H]3CC[C@@H]4C[C@@H](O)CC[C@]4(C)[C@H]3CC[C@]12C` (some centres not stated), for which the max response is -16.3% (inactive).
With `O=C(O)[C@@H]1C[C@H](CP(=O)(O)O)CCN1` the figure was 23.4% (inactive); with `COc1ccc2cc([C@H](C)CO)ccc2c1`, 0.171% (inactive).
On to `CC(C)=CCC/C(C)=C/CC/C(C)=C/CC/C(C)=C/CC1=C(C)C(=O)c2ccccc2C1=O`, for which the max response is 5.32% (inactive) and -12.9% (inactive).
Under `CC(=O)N[C@@H]([C@@H](O)[C@H](O)[C@H](O)CO)[C@@H](O)CC(=O)C(=O)O` stands 10.5% (inactive).
With `Cc1ccc(S(=O)(=O)NC(=O)N[C@@H](C)Cc2ccccc2)cc1` the figure was 4.03% (inactive); with `CC[C@@H](C(=O)[C@@H](C)[C@@H](O)[C@H](C)[C@@H]1O[C@@H]([C@@H](CC)C(=O)O)CC[C@@H]1C)[C@H]1O[C@]2(C=C[C@@H](O)[C@]3(CC[C@@](C)([C@H]4CC[C@](O)(CC)[C@H](C)O4)O3)O2)[C@H](C)C[C@@H]1C`, -24.3% (inactive); with `C=CC1=C(C(=O)O)N2C(=O)[C@@H](NC(=O)/C(=N/OCC(=O)O)c3csc(N)n3)[C@H]2SC1` (stereo in doubt), -4.79% (inactive).
With `C=C[C@]1(C)C[C@@H](OC(=O)CSCCN(CC)CC)[C@]2(C)[C@H](C)CC[C@]3(CCC(=O)[C@H]32)[C@@H](C)[C@@H]1O` the figure was -8.95% (inactive); with `CC1(C)[C@H]2CC[C@]1(C)[C@H](O)C2`, -0.648% (inactive).
Regarding `O=C1c2c(O)cccc2[C@H]([C@@H]2O[C@H](CO)[C@@H](O)[C@H](O)[C@H]2O)c2cc(CO)cc(O)c21`, the max response is 8.29% (inactive).
On to `CC[C@H](CC[C@@H](C)[C@H]1CC[C@H]2[C@@H]3CC=C4C[C@@H](O)CC[C@]4(C)[C@H]3CC[C@]12C)C(C)C`, for which the max response was -4.33% (inactive).
Under `O=C1NC(=O)[C@H]2[C@@H]1[C@@H]1C=C[C@H]2C1` stands -8.53% (inactive); under `CC(C)(C)NCC(O)c1ccc(O)c(CO)n1` (configuration not stated), -3.71% (inactive).
With `CCCCC[C@H](O)/C=C/[C@H]1[C@H](O)CC(=O)[C@@H]1CCCCCCC(=O)O` the figure was 3.75% (inactive); with `CO[C@@H]1[C@H](OC(=O)/C=C/C=C/C=C/C=C/C(=O)O)CC[C@]2(CO2)[C@H]1[C@@]1(C)O[C@@H]1CC=C(C)C`, 2% (inactive).
Under `COc1ccc(C[C@H](C)NC[C@@H](O)c2ccc(O)c(NC=O)c2)cc1` stands 5.8% (inactive).
As to `CC(=O)N[C@@H](C=O)[C@@H](O)[C@H](O)[C@H](O)CO`, the max response was 2.45% (inactive).
Regarding `Nc1nc(NC2CC2)c2ncn([C@@H]3C=C[C@@H](CO)C3)c2n1`, the max response is 3.44% (inactive).
Under `O=[N+]([O-])O[C@@H]1CO[C@H]2[C@@H]1OC[C@@H]2O` stands -3.81% (inactive).
Under `CO[C@H]1O[C@@H]2O[C@@]3(C)CC[C@H]4[C@H](C)CC[C@@H]([C@H]1C)[C@@]24OO3` stands 1.88% (inactive); under `COc1ccc(C(=O)/C(Br)=C\C(=O)O)cc1`, 19.2% (inactive).
Under `CC(=O)O[C@@H]1CC2CCC1(C)C2(C)C` (some centres not stated) stands -0.31% (inactive); under `O=C(OC[C@H]1O[C@](O)(COC(=O)c2cccnc2)[C@@H](OC(=O)c2cccnc2)[C@@H]1OC(=O)c1cccnc1)c1cccnc1`, -13.5% (inactive); under `CC(C)(O/N=C(\C(=O)N[C@@H]1C(=O)N2C(C(=O)[O-])=C(C[n+]3ccccc3)CS[C@H]12)c1csc(N)n1)C(=O)O`, -11.3% (inactive).
As for `NCCCC[C@H](N)C(=O)O`, the max response is 0.45% (inactive).
In the case of `O=C(Cc1cccs1)N[C@@H]1C(=O)N2C(C(=O)[O-])=C(C[n+]3ccccc3)CS[C@H]12`, the max response is 6.88% (inactive).
